# Reference: PubChem BioAssay (EPA / NIEHS)
# “And” between values parts separate entries of the source, which are not always exact repeats. Equal values may be shown once. More than one record can exist for a structure, and the calls need not agree. The source made the active and inactive calls. The calls were made as follows: active = hit-call score of the fitted dose curve at least 0.9, where 1 is the maximum; inactive = score below 0.9.
# Assays:
# [1] = ATG_GLI_CIS: Attagene CIS-FACTORIAL HepG2 Assay for human Zinc Finger Protein GLI1 (AID 2282945); conditions: HepG2, Attagene cis-factorial reporter mRNA, GLI element; actives raise or lower the signal
# Procedure, shortened: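 Transiently transfected HepG2 cells report endogenous transcription factor activity via cis-element-driven reporter units. After 24 h compound exposure, reporter mRNA was measured by RT-PCR with capillary electrophoresis; bidirectional fitting against DMSO baseline.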
# [2] = ATG_GRE_CIS: Attagene CIS-FACTORIAL HepG2 Assay for human Glucocorticoid Response Elements (GRE) (AID 2282947); conditions: HepG2 GRE cis-reporter, Attagene multiplex mRNA; actives raise or lower the signal
# Procedure, shortened: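 Endogenous transcription factor activity is read through cis-element reporter constructs transiently transfected into HepG2 cells. After 24 h treatment, labelled RT-PCR products are resolved by capillary electrophoresis; DMSO sets baseline for bidirectional curve fitting.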
# [3] = ATG_ISRE_CIS: Attagene CIS-FACTORIAL HepG2 Assay for human Interferon Regulatory Factor 1 (IRF1) binding to an Interferon-Stimulated Response Element (ISRE) (AID 2282948); conditions: HepG2 ISRE cis-reporter (Attagene), mRNA transcription readout; actives raise or lower the signal
# Procedure, shortened: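 Quantitation relies on labelled RT-PCR fragments separated by capillary electrophoresis. Human HepG2 cells bearing cis-promoter reporter constructs were treated 24 h; DMSO served as baseline for bidirectional fitting.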
# [4] = ATG_M_32_CIS: Attagene CIS-FACTORIAL HepG2 Assay for M32 Transcription Factor (Internal Marker) (AID 2282949); conditions: HepG2 Attagene cis-factorial M32 reporter, mRNA; actives raise or lower the signal;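 also: background control marker of the multiplexed CIS panel rather than a real target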
# Procedure, shortened: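 Internal background marker read-out: RT-PCR/capillary electrophoresis fluorescence of reporter transcripts from transiently transfected HepG2 cells after 24 h chemical exposure. Activity fitted bidirectionally relative to DMSO negative control.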
# [5] = molecular target: Hypoxia-inducible factor 1-alpha (Homo sapiens) (UniProt Q16665); experiment: ATG_HIF1a_CIS: Attagene CIS-FACTORIAL HepG2 Assay for human Hypoxia Inducible Factor 1 (HIF1A) (AID 2282951); conditions: HepG2 Attagene cis-factorial HIF1a reporter transcription; actives raise or lower the signal
# Procedure, shortened: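 Activity is fitted in both directions relative to DMSO. Reporter transcripts are read by RT-PCR, fluorescent primer extension and capillary electrophoresis after 24 h chemical treatment. The cells are HepG2 carrying transiently transfected cis-element-driven reporter units responding to endogenous factors.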
# [6] = molecular target: Hepatocyte nuclear factor 6 (Homo sapiens) (UniProt Q9UBC0); experiment: ATG_HNF6_CIS: Attagene CIS-FACTORIAL HepG2 Assay for human Hepatocyte Nuclear Factor 6 (HNF6) (AID 2282952); conditions: HepG2 Attagene cis-factorial HNF6 reporter transcription; actives raise or lower the signal
# Procedure, shortened: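 Multiplexed mRNA reporter assay in transfected HepG2; 24 h dosing; RT-PCR plus capillary electrophoresis fluorescence; DMSO-referenced bidirectional curve fitting.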
# [7] = molecular target: Heat shock factor protein 1 (Homo sapiens) (UniProt Q00613); experiment: ATG_HSE_CIS: Attagene CIS-FACTORIAL HepG2 Assay for human Heat Shock Transcription Factor 1 (HSE) (AID 2282953); conditions: HepG2 HSE cis-reporter, Attagene RNA transcription; actives raise or lower the signal
# Procedure, shortened: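 Read-out: fluorescence of reporter-specific RT-PCR fragments separated by capillary electrophoresis. HepG2 carrying transfected cis-element reporter units; 24 h dosing; activity fitted in both directions relative to DMSO baseline.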
# [8] = ATG_MRE_CIS: Attagene CIS-FACTORIAL HepG2 Assay for human Metal Responsive Element (MRE) (AID 2282954); conditions: HepG2 MRE cis-reporter transcription, Attagene multiplex; actives raise or lower the signal
# Procedure, shortened: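 Fluorescent reporter fragments separated by capillary electrophoresis give mRNA induction for the MRE unit after 24 h treatment of transfected HepG2 cells. Endogenous transcription-factor activity is read; DMSO serves as negative control and baseline.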
# [9] = ATG_PBREM_CIS: Attagene CIS-FACTORIAL HepG2 Assay for human Phenobarbital-responsive Enhancer Module (PBREM) (AID 2282955); conditions: HepG2 PBREM cis-reporter, Attagene multiplexed transcription; actives raise or lower the signal
# Procedure, shortened: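 Endogenous transcription factor activity was read from reporter transcripts in transiently transfected human HepG2 liver cells after 24 h dosing. RT-PCR products were fluorescently labelled, HpaI-cut and sized by capillary electrophoresis; activity fitted bidirectionally against DMSO baseline.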
# [10] = ATG_PXRE_CIS: Attagene CIS-FACTORIAL HepG2 Assay for human Pregnane X Receptor Element (PXRE) (AID 2282957); conditions: HepG2 Attagene CIS-FACTORIAL PXRE reporter, mRNA; actives raise or lower the signal
# Procedure, shortened: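 Cells: HepG2, transiently transfected reporter units under cis promoter control. Exposure: 24 h. Detection: reporter mRNA via RT-PCR/CE fluorescence; bidirectional fitting, DMSO-referenced.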
# [11] = ATG_PPRE_CIS: Attagene CIS-FACTORIAL HepG2 Assay for human Peroxisome Proliferator-activated Response Element (PPRE) (AID 2282958); conditions: HepG2 PPRE cis-element reporter, Attagene transcription factor profiling; actives raise or lower the signal
# Procedure, shortened: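 Endogenous PPRE-driven transcription is measured in HepG2 cells carrying transfected multi-reporter constructs. Reporter transcripts are quantified by RT-PCR, HpaI digestion and capillary electrophoresis 24 h after dosing. DMSO baseline, bidirectional fit.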
# [12] = ATG_RORE_CIS: Attagene CIS-FACTORIAL HepG2 Assay for human RAR-related Orphan Receptor Element (RORE) (AID 2282959); conditions: HepG2 Attagene cis-factorial RORE reporter, mRNA; actives raise or lower the signal
# Procedure, shortened: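 RORE reporter transcripts reflecting endogenous factor activity were read after 24 h compound exposure of transfected HepG2 cells, using reverse transcription, PCR, fluorescent labelling and capillary electrophoresis sizing. Gain or loss fitted against DMSO.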
# [13] = ATG_Sox_CIS: Attagene CIS-FACTORIAL HepG2 Assay for human SRY-box transcription factor (SOX) (AID 2282960); conditions: HepG2 Attagene cis-factorial SOX reporter, mRNA; actives raise or lower the signal
# Procedure, shortened: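 Reporter transcripts, measured by RT-PCR and capillary electrophoresis of labelled fragments, report endogenous SOX transcription factor activity. Transiently transfected human HepG2 cells receive chemical for 24 h; changes in either direction are fitted relative to DMSO.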
# [14] = molecular target: Transcription factor Sp1 (Homo sapiens) (UniProt P08047); experiment: ATG_Sp1_CIS: Attagene CIS-FACTORIAL HepG2 Assay for human Specificity Protein 1 (Sp1) (AID 2282961); conditions: HepG2 Sp1 cis-reporter transcription, actives raise or lower the signal
# Procedure, shortened: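 Read-out is reporter transcript level, measured by RT-PCR and fluorescent capillary electrophoresis after 24 h chemical treatment. System: transiently transfected HepG2 cells reporting endogenous transcription factor activity; gain or loss fitted against DMSO baseline.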
# [15] = ATG_SREBP_CIS: Attagene CIS-FACTORIAL HepG2 Assay for human Sterol Regulatory Element Binding (SREBP) (AID 2282962); conditions: HepG2 Attagene cis-factorial SREBP reporter, mRNA; actives raise or lower the signal
# Procedure, shortened: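 Twenty-four hours after chemical dosing of transfected HepG2 cultures, reporter RNA was converted to cDNA, amplified, end-labelled with 6-FAM and resolved by capillary electrophoresis. Responses were fitted relative to DMSO.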
# [16] = molecular target: Signal transducer and activator of transcription 3 (Homo sapiens) (UniProt P40763); experiment: ATG_STAT3_CIS: Attagene CIS-FACTORIAL HepG2 Assay for human Signal Transducer and Activator of Transcription 3 (STAT3) (AID 2282963); conditions: HepG2, Attagene cis-factorial STAT3 reporter transcription; actives raise or lower the signal
# Procedure, shortened: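 Values derive from bidirectional fits relative to DMSO of reporter mRNA levels, measured by RT-PCR with capillary electrophoresis, in HepG2 cells carrying transiently transfected cis-regulated reporter units and exposed 24 h.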
# [17] = ATG_TA_CIS: Attagene CIS-FACTORIAL HepG2 Assay for human TA Basal Promoter (AID 2282964); conditions: HepG2 Attagene CIS-factorial TA basal promoter reporter; actives raise or lower the signal
# Procedure, shortened: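 Transfected HepG2, 24 h compound exposure; RNA → RT-PCR → FAM primer extension → HpaI cut → CE fluorescence. Gain/loss-of-signal fitted against DMSO negative control. Background-control readout.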
# [18] = molecular target: Bile acid receptor (Homo sapiens) (UniProt Q96RI1); experiment: ATG_IR1_CIS: Attagene CIS-FACTORIAL HepG2 Assay for human Nuclear Receptor Subfamily 1 Group H Member 4 (NR1H4), IR1 submotif (AID 2282946); conditions: IR1 reporter transcription, actives raise or lower the signal
# Procedure, shortened: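 HepG2 cells transiently transfected with multiple cis-promoter-driven reporter units to measure endogenous transcription factor activity; 24 h exposure. Reporter mRNA read by RT-PCR, FAM labelling, HpaI digestion and capillary electrophoresis. Bidirectional fit versus DMSO.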
# [19] = ATG_M_06_CIS: Attagene CIS-FACTORIAL HepG2 Assay for M06 Transcription Factor (Internal Marker) (AID 2282950); conditions: HepG2 Attagene CIS-FACTORIAL M06 internal marker reporter; actives raise or lower the signal
# Procedure, shortened: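 Terse: HepG2, transient MRTU transfection (FuGene 6), 24 h dosing; total RNA, oligo(dT) RT, PCR, FAM label, HpaI cut, capillary electrophoresis; bidirectional fit vs DMSO baseline; background-control endpoint.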
# [20] = molecular target: Paired box protein Pax-6 (Homo sapiens) (UniProt P26367); experiment: ATG_Pax6_CIS: Attagene CIS-FACTORIAL HepG2 Assay for human Paired Box 6 (PAX6) (AID 2282956); conditions: HepG2 CIS-FACTORIAL PAX6 reporter transcription, RNA readout; actives raise or lower the signal
# Procedure, shortened: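 After twenty-four hours of chemical exposure, transfected HepG2 cells are harvested for RNA. Cis-promoter reporter transcripts are amplified, fluorescently labelled and sized by capillary electrophoresis, with gain and loss of signal scored against DMSO.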
# Sequence of Bile acid receptor (Homo sapiens) (Q96RI1 whole entry, looked up): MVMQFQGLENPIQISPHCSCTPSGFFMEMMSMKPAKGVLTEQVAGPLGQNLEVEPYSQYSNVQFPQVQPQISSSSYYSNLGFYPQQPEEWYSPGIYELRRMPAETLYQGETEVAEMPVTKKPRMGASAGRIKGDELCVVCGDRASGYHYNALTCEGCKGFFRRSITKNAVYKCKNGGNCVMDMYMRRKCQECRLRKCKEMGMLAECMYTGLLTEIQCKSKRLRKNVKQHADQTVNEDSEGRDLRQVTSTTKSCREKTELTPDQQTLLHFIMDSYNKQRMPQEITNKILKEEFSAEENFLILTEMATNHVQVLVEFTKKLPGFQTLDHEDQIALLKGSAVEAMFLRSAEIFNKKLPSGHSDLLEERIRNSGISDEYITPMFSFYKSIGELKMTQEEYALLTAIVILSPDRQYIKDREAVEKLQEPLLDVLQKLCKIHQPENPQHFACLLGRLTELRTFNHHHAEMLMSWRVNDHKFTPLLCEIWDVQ
# Sequence of Hepatocyte nuclear factor 6 (Homo sapiens) (Q9UBC0 whole entry, looked up): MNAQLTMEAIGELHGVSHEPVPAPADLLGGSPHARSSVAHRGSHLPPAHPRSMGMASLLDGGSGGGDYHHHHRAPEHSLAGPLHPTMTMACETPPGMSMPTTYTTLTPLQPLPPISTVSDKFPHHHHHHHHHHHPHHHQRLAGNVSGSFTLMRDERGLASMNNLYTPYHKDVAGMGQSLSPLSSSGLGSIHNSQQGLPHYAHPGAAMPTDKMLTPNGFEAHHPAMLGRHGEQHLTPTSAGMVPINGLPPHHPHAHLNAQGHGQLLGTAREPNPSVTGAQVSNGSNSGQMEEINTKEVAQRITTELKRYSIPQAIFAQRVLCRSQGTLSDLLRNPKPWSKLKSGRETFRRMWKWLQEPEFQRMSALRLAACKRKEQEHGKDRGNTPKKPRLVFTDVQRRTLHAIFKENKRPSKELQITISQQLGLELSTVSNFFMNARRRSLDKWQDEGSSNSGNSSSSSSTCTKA
# Sequence of Heat shock factor protein 1 (Homo sapiens) (Q00613 whole entry, looked up, the tested form may be a part): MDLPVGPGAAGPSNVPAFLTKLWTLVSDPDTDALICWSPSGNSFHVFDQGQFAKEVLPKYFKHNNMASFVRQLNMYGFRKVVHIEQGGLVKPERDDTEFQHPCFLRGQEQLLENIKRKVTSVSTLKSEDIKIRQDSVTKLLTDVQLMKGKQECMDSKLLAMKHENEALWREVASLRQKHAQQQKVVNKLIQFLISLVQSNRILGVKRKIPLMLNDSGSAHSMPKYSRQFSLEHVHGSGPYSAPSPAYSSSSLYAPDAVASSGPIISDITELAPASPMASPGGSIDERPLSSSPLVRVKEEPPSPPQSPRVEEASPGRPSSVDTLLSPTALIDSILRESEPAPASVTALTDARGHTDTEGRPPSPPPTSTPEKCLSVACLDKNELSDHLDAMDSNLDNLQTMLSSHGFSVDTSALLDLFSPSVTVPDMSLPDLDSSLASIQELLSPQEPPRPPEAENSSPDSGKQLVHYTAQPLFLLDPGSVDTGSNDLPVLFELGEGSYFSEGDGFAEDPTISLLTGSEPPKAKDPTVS
# Sequence of Paired box protein Pax-6 (Homo sapiens) (P26367 whole entry, looked up): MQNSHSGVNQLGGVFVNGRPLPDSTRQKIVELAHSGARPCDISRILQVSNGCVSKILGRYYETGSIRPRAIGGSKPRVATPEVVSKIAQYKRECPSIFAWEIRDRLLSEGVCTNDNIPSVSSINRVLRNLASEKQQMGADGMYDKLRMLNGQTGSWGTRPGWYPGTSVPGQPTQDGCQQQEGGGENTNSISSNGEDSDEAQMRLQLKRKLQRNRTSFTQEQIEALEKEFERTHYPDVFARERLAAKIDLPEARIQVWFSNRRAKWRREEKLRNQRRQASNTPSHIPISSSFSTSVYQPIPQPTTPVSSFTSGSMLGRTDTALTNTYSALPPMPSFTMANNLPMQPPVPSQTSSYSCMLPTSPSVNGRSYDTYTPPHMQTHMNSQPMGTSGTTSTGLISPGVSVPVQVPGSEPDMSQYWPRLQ
# Sequence of Hypoxia-inducible factor 1-alpha (Homo sapiens) (Q16665 whole entry, looked up): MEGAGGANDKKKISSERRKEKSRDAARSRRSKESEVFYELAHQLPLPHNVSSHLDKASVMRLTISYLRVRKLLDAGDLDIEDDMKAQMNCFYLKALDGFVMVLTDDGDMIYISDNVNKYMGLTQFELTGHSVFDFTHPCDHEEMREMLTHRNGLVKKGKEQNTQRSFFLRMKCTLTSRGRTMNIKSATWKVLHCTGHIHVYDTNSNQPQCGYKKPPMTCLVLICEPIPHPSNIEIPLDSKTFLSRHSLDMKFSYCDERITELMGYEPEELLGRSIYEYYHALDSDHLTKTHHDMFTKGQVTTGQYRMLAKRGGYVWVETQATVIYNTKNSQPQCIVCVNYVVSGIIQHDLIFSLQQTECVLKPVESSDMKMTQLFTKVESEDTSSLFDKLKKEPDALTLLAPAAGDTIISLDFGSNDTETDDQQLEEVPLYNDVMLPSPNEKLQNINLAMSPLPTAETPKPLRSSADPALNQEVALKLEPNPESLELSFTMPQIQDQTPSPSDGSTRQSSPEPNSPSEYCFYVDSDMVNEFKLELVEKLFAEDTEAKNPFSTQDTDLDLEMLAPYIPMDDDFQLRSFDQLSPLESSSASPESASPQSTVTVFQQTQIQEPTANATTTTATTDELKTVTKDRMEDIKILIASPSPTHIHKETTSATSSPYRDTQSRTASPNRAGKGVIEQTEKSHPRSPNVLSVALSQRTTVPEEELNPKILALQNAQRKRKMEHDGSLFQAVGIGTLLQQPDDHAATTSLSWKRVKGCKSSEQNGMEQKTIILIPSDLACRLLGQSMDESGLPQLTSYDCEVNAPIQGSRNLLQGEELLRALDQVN
# Sequence of Transcription factor Sp1 (Homo sapiens) (P08047 whole entry, looked up): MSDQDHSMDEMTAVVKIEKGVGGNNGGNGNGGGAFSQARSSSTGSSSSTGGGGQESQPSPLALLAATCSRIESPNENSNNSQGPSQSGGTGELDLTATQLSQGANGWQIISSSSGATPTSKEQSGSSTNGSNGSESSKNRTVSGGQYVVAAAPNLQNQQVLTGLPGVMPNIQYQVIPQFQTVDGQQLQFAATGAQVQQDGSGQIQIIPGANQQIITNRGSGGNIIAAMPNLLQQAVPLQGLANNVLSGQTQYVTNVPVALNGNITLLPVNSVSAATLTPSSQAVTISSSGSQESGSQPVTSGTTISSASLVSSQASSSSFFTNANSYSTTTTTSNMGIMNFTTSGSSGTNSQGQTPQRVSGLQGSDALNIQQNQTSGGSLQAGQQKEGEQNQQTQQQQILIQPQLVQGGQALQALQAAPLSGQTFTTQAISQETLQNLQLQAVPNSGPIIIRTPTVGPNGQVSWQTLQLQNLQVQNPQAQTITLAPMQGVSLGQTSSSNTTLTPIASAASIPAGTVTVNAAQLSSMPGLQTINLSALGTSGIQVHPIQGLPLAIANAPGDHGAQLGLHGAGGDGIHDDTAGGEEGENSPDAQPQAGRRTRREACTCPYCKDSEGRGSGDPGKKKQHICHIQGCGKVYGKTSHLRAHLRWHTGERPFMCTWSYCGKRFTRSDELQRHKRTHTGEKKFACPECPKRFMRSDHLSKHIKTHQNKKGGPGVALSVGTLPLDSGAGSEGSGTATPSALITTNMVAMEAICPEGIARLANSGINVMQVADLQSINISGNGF
# Sequence of Signal transducer and activator of transcription 3 (Homo sapiens) (P40763 whole entry, looked up): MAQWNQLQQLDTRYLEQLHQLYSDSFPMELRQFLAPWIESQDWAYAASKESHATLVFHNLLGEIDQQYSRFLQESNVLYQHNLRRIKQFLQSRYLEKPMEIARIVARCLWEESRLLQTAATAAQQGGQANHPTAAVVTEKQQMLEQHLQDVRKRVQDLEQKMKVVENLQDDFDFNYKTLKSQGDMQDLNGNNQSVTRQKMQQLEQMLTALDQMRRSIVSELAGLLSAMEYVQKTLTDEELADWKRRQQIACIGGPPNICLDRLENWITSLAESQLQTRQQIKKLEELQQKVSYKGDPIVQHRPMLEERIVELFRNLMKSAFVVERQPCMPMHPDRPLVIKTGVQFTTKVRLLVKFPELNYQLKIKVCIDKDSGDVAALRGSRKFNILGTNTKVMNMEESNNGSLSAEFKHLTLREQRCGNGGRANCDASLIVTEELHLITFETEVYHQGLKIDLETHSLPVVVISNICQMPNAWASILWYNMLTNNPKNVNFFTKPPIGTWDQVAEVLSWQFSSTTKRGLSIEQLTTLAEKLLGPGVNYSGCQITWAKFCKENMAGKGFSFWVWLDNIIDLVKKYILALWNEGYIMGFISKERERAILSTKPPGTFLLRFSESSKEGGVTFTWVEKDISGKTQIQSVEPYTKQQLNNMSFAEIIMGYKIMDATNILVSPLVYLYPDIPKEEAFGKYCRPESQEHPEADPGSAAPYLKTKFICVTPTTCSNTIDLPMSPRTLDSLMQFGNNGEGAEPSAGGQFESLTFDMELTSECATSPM
smiles,measurement,setting,value
O=C(O)Cc1cc(I)c(Oc2cc(I)c(O)c(I)c2)c(I)c1,AC50,[1],67 µM (active)
same,outcome,[1],inactive
same,AC50,[2],17.2 µM (active)
same,outcome,[2],inactive
same,outcome,[3],inactive
same,AC50,[4],108 µM (active)
same,outcome,[4],inactive
same,outcome,[5],inactive
same,outcome,[6],inactive
same,AC50,[7],40.5 µM (active) and 44.9 µM (active)
same,AC50,[8],32.7 µM (active) and 54.7 µM (active)
same,AC50,[9],113 µM (active) and 17.5 µM (active)
same,outcome,[10],inactive
same,AC50,[11],4.68 µM (active) and 13.3 µM (active)
same,AC50,[12],53.6 µM (active) and 10.8 µM (active)
same,AC50,[13],23.4 µM (active) and 18.1 µM (active)
same,AC50,[14],31.3 µM (active) and 17 µM (active)
same,AC50,[15],4.05 µM (active) and 5.53 µM (active)
same,outcome,[16],inactive
same,AC50,[17],84.2 µM (active)
same,outcome,[17],inactive
O=c1c(-c2ccc(O)cc2)coc2cc(O)ccc12,outcome,[1],inactive
same,AC50,[18],52.6 µM (active) and 100 µM (active)
same,outcome,[18],inactive
same,outcome,[2],inactive
same,outcome,[3],inactive
same,outcome,[4],inactive
same,outcome,[6],inactive
same,outcome,[7],inactive
same,outcome,[8],inactive
same,outcome,[9],inactive
same,outcome,[10],inactive
same,AC50,[11],42 µM (active) and 52.3 µM (active)
same,outcome,[11],inactive
same,outcome,[12],inactive
same,outcome,[13],inactive
same,AC50,[14],38.8 µM (active)
same,outcome,[14],inactive
same,AC50,[15],47.5 µM (active) and 91.4 µM (active)
same,outcome,[15],inactive
same,outcome,[16],inactive
same,outcome,[17],inactive
O=C(OCCOCCOC(=O)c1ccccc1)c1ccccc1,outcome,[1],inactive
same,outcome,[18],inactive
same,outcome,[2],inactive
same,outcome,[3],inactive
same,outcome,[4],inactive
same,outcome,[19],inactive
same,outcome,[5],inactive
same,outcome,[6],inactive
same,outcome,[7],inactive
same,outcome,[8],inactive
same,outcome,[9],inactive
same,outcome,[10],inactive
same,outcome,[11],inactive
same,outcome,[12],inactive
same,outcome,[13],inactive
same,outcome,[14],inactive
same,outcome,[15],inactive
same,outcome,[16],inactive
same,outcome,[17],inactive
OC1CCC(C2CCCCC2)CC1 (stereo unspecified),AC50,[1],70.6 µM (active)
same,outcome,[1],inactive
same,AC50,[18],100 µM (active)
same,outcome,[18],inactive
same,outcome,[2],inactive
same,AC50,[3],73.8 µM (active) and 81.2 µM (active)
same,outcome,[3],inactive
same,outcome,[4],inactive
same,outcome,[19],inactive
same,AC50,[5],100 µM (active)
same,outcome,[5],inactive
same,AC50,[6],154 µM (active)
same,outcome,[6],inactive
same,outcome,[7],inactive
same,AC50,[8],121 µM (active) and 128 µM (active)
same,outcome,[8],inactive
same,AC50,[20],127 µM (active)
same,outcome,[20],inactive
same,AC50,[10],26.7 µM (active) and 25.6 µM (active) and 28.6 µM (active)
same,outcome,[10],inactive
same,outcome,[11],inactive
same,outcome,[12],inactive
same,outcome,[13],inactive
same,outcome,[14],inactive
same,outcome,[15],inactive
same,outcome,[16],inactive
same,outcome,[17],inactive
CC(C)CCCCCCOC(=O)CCCCC(=O)OCCCCCCC(C)C,outcome,[1],inactive
same,outcome,[18],inactive
same,outcome,[2],inactive
same,outcome,[3],inactive
same,outcome,[4],inactive
same,outcome,[19],inactive
same,outcome,[5],inactive
same,outcome,[6],inactive
same,outcome,[7],inactive
same,outcome,[8],inactive
same,outcome,[20],inactive
same,AC50,[10],100 µM (active)
same,outcome,[11],inactive
same,outcome,[13],inactive
same,outcome,[14],inactive
same,outcome,[15],inactive
same,outcome,[16],inactive
same,outcome,[17],inactive
